# Assay outcomes deposited in PubChem by NMMLSC.
# Efflux pump inh = blocks antifungal efflux pumps in multiplex yeast assay | inhibition, % at 10 µM | S. cerevisiae Candida pump triplex, Nile Red efflux | 330,000 compounds, 0.44% hits;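 active means plate passing quality check with inhibition over a set limit, or well fluorescence over plate mean plus 4 SD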;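 further: Nile Red retained in pooled yeast measured as flow cytometry median fluorescence; 0% = buffer negative control and 100% = Enniatin B positive control; higher means more Nile Red kept so more efflux inhibition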
# LAP4 TOR yeast = alters LAP4-GFP fluorescence in TOR pathway yeast screen; S. cerevisiae LAP4-GFP multiplex, flow cytometry GFP, 3 h; median GFP as percent of DMSO wells; GFP response vs DMSO, % at 10 µM; 320,000 compounds, 0.34% hits;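 active means GFP response vs DMSO above a set limit, about the screen mean plus 3 SD, cut at about 150% in these data; inconclusive means under 70 cell events counted for the yeast strain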
# CIT2 TOR yeast = yeast TOR pathway CIT2-GFP modulation; GFP response vs DMSO, % at 10 µM; AID 2029; 320,000 compounds, 0.065% hits; S. cerevisiae CIT2-GFP strain, flow cytometry, 3 h; 100 means same as DMSO wells;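 active means GFP response relative to DMSO above a set limit, near the screen mean plus 3 SD, cut at about 150% in these data; inconclusive means Fewer than 70 cells measured for a yeast strain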;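 further: ratio of well median GFP fluorescence to mean of DMSO wells on the plate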
# AGP1-GFP MLPCN = yeast TOR pathway AGP1-GFP modulation. S. cerevisiae AGP1-GFP multiplex flow cytometry, 3 h; GFP as percent of DMSO wells. GFP response vs DMSO, % at 10 µM. 320,000 compounds, 0.02% hits;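 active means GFP response relative to DMSO above a set limit, near screen average plus 3 SD, cut at about 150% in these data; inconclusive means fewer than 70 cells counted for the yeast strain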;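 further: median GFP channel fluorescence of the gated AGP1 strain per well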
# RPL19A TOR yeast = modulators of TOR pathway RPL19A-GFP in S. cerevisiae; percent response vs DMSO, % at 10 µM; 330,000 compounds, 0.3% hits; AID 2025; S. cerevisiae RPL19A-GFP strain, flow cytometry, 3 h; stronger effect = lower value;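 active means percent response vs DMSO below 50%; inconclusive means fewer than 70 events counted for the yeast strain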;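 further: median channel GFP fluorescence of the barcoded RPL19A-GFP strain; ratio of sample median GFP to plate DMSO average so 100% = DMSO; lower means less RPL19A-GFP as with rapamycin TOR inhibition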
# MEP2 TOR yeast = alters MEP2-GFP fluorescence in TOR pathway yeast screen; S. cerevisiae MEP2-GFP strain, flow cytometry GFP, 3 h; 100% = DMSO control level; GFP response vs DMSO, % at 10 µM; 330,000 compounds, 0.51% hits; AID 2016;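 active means GFP response versus DMSO above a set limit, roughly screen mean plus 3 SD, cut at about 180% in these data; inconclusive means fewer than 70 cells counted for a yeast strain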;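 further: median GFP fluorescence of the barcode-gated MEP2-GFP cells per well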
# Cmpd fluor yeast = flagged as fluorescent in efflux inhibitor counter-screen; 1,700 compounds, 4% hits; S. cerevisiae AD/pABC3, compound fluorescence, flow cytometry; AID 588517; shares compounds with Efflux pump inh; fluorescence ratio to DMSO, % at 10 µM;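 active means fluorescence ratio to DMSO above its plate's cutoff, the plate mean ratio plus 5 SD, cut at about 210% in these data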;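 further: unstained yeast with no Nile Red so the signal is compound autofluorescence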
# Mdr1 pump inh = Candida Mdr1 efflux pump inhibition. shares compounds with Efflux pump inh. S. cerevisiae AD/CaMDR1, Nile Red efflux, flow cytometry. inhibition, % at 10 µM. 1,700 compounds, 1% hits; in the data active means inhibition above about 26%;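 further: 0% = DMSO vehicle and 100% = reference inhibitor; higher means more Nile Red retained so more efflux inhibition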
# Cdr2 pump inh = Candida Cdr2 efflux pump inhibition. shares compounds with Efflux pump inh. Nile Red retention ratio vs DMSO, % at 10 µM. S. cerevisiae AD/CaCDR2, Nile Red retention, flow cytometry. 1,700 compounds, 4% hits. AID 588520; in the data active means Nile Red retention ratio vs DMSO above about 190%;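 further: higher ratio means more blocking of Cdr2 efflux of the dye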
# Cdr1 pump inh = Candida Cdr1 efflux pump inhibition; shares compounds with Efflux pump inh; S. cerevisiae AD/CaCDR1, Nile Red efflux, flow cytometry; inhibition, % at 10 µM; 1,700 compounds, 1% hits; AID 588522;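 active means inhibition above the screen-wide mean plus twice its standard deviation, cut at about 32% in these data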
# Starred values were filed as active, the others as inactive; u = inconclusive; x = no result given; [ ] = another dose, or the depositor's remark. This is a sample that favours compounds with a hit; in the whole collection about 1.3% have one here.
SMILES,Efflux pump inh,LAP4 TOR yeast,CIT2 TOR yeast,AGP1-GFP MLPCN,RPL19A TOR yeast,MEP2 TOR yeast,Cmpd fluor yeast,Mdr1 pump inh,Cdr2 pump inh,Cdr1 pump inh
Cc1cc(C(=O)Nc2ccc3c(c2)OCCO3)ccc1[N+](=O)[O-],0,90,102,98,103,106,x,x,x,x
CCn1ncc([N+](=O)[O-])c1C(=O)Nc1ccc(C)c(C)c1,0,92,95,97,102,97,x,x,x,x
Oc1[nH]c2ccccc2c1/C=N/N1CCCCC1,6.7*,98,89,100,101,101,102,0,98,0
CCOc1ncccc1C(=O)OCc1ccc(C(=O)OC)cc1,1.4*,105,89,90,96,93,118,0,123,0
O=C(NN1C(=O)C2C3c4ccccc4C(c4ccccc43)C2C1=O)c1ccc(Cl)cc1 (stereo not given),8.9*,96,109,106,103,93,103,0,98,0
CCOC(=O)N1CCN(C(=S)NC(=O)c2cccc(OC)c2)CC1,0,95,92,97,97,95,x,x,x,x
Cc1ccc(C)c(C(=O)COC(=O)c2ccc(C)c(S(=O)(=O)N3CCOCC3)c2)c1,1.1*,88,94,93,93,91,87,0,95,0
O=C(O)c1ccc([N+](=O)[O-])c2c1C(=O)c1ccccc1C2=O,0,94,96,106,103,102,x,x,x,x
COc1ccccc1C(=O)NC(=O)COC(=O)C1CC2CCCC(C1)C2=O (stereo not given),0,89,95,92,106,104,x,x,x,x
CC(=O)N/C(=C\c1ccccc1)C(=O)OCCCOC(=O)/C(=C/c1ccccc1)NC(C)=O,-1,95,97,102,104,100,x,x,x,x
CC1(C)CC(NC(=O)C2CCCCC2)CC(C)(C)N1,0,99,101,98,104,102,x,x,x,x
CCOc1ccc(NC(=O)CCNS(=O)(=O)c2ccc3c(c2)c(=O)n(C)c(=O)n3C)cc1,6.7*,97,105,107,101,106,114,0,98,0
COc1ccc(C(=O)OCC(=O)NCCN2C(=O)CSC2=O)cc1,0,94,88,96,89,93,108,0,91,0
CC(C)(C)C(=O)CSc1ncccn1,0.6*,111,93,97,99,104,95,0,93,0
COc1cc(/C=C(\C#N)c2ccccn2)ccc1OCc1ccc(Cl)cc1,6.7*,104,88,109,102,108,97,0,112,0
O=C(O)c1cccc(-c2ccc(/C=c3/sc4nc5ccccc5n4c3=O)o2)c1,3.9*,111,92,104,100,95,133,0,262*,0
CCC(NC(=O)NNC(=O)c1ccncc1)(C(F)(F)F)C(F)(F)F,0,x,x,x,101,98,x,x,x,x
C=CCNC(=O)NC(=O)COC(=O)/C(C#N)=C/c1cc(C)n(CC(C)C)c1C,2.4*,105,99,98,105,106,100,0,102,0
